# From PubChem BioAssay (NCATS)
# Records with an inconclusive call do not appear. A number with no mark means an inactive call. Calls of active or inactive are those of the source. Calls follow the shape of the dose curve; as a rule, active = well fitted inhibition curve with a large enough effect; inconclusive = small, poorly fitted or top-dose-only effect; inactive = no such curve, though single readings can be large or run the other way.
# Tested on: Zika virus NS2B-NS3 protease (linked construct)
# Experiment: Primary screen NINDS Rhodamine qHTS for Zika virus inhibitors (AID 1347160); also: nearly all actives have a fitted effect of over 55% in size
# Conditions: purified NS2B-NS3 protease, Rhodamine110 substrate fluorescence; series mostly up to 57.1 µM; activity change, negative = inhibition: at the top concentration
# Summary of the method: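 Purified NS2B-NS3 protease with the NS2B hydrophilic domain joined by a flexible linker (25 nM) in 10 mM Tris-HCl pH 8.0, 0.01% Tween 20, preincubated 15 min at RT with compound; Rhodamine110 peptide substrate 1.5 µM; fluorescence change over 15 min; 4-parameter Hill fit.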
# % is scaled to controls: 0 for no effect and ±100 for the full control effect; potency is read from the fitted curve at half-maximal effect.
SMILES,"activity change, negative = inhibition",Potency,outcome
CNc1nc(-c2ccc3c(N)n[nH]c3c2)cc(N2CC(C(=O)NC3CCCCC3)CCC2C)n1 (stereo not given),29.6%,,
CC[C@H]1OC(=O)[C@H](C)[C@@H](O[C@H]2C[C@@](C)(OC)[C@@H](O)[C@H](C)O2)[C@H](C)[C@@H](O[C@@H]2O[C@H](C)C[C@H](N(C)C)[C@H]2O)[C@](C)(O)C[C@@H](C)/C(=N/OCOCCOC)[C@H](C)[C@@H](O)[C@]1(C)O,-3.65%,,
C[C@@H](CN1CCC(n2c(=O)[nH]c3cc(Cl)ccc32)CC1)NC(=O)c1ccc2ccccc2c1,864%,,
CC1=CC(=O)[C@@]2(C(C)C)C[C@@H]12,,3160 nM (active),
CN(C)CC(=O)Nc1ccc2[nH]c(=O)c3ccccc3c2c1,-3.86%,,
C=C1C(=O)O[C@@H]2/C=C(/C)CC3C=C(C[C@H](OC(=O)/C(C)=C\C)[C@@H]12)C(=O)O3 (stereo not given in full),4.47% [at 33.1 µM],,
COc1ccc2c(c1)CN(C(=O)CCN1CCC(Cc3ccccc3)CC1)CCS2,58.1% [at 33.1 µM],,
CNc1cc(OC)c(C(=O)N[C@@H]2CCN(Cc3ccccc3)[C@@H]2C)cc1Cl,9.08%,,
CC(=O)Nc1ccc(C(=O)Nc2ccccc2N)cc1,2.95% [at 33.1 µM],,
CCOC(=O)CCC(=O)O[C@H]1[C@H](O[C@@H]2[C@@H](C)[C@H](O[C@H]3C[C@@](C)(OC)[C@@H](O)[C@H](C)O3)[C@@H](C)C(=O)O[C@H](CC)[C@@](C)(O)[C@H](O)[C@@H](C)C(=O)[C@H](C)CC2(C)O)O[C@H](C)C[C@@H]1N(C)C (stereo not given in full),20.5%,,
C=C(C(=O)O)C1CC2=C(C)C(=O)CC2C(C)CC1O (stereo not given),-6.03%,,
CCC(=O)Nc1cccc(Oc2nc(Nc3ccc(N4CCN(C)CC4)cc3OC)ncc2Cl)c1,128%,,
Cc1cc(CN)cc(C)c1NC(=O)c1ccc(-c2cc(Cl)ccc2Cl)o1,213%,,
C=C1C(=O)O[C@@H]2C[C@@]3(C)CCC[C@H](C)C3=C[C@H]12,4.05%,,
C=C1C(=O)O[C@@H]2[C@H]1[C@H](O)C[C@]1(C)[C@@H](O)CC=C(C)[C@@H]21,13.9%,,
O=C(Nc1cccc(C(F)(F)F)c1)c1ccccc1NCc1ccncc1,19.8%,,
Cc1cc(C)c(NC(=O)N(Cc2ccc3c(c2)Cc2ccccc2-3)C2CCCCCC2)c(C)c1,11.1%,,
CN(Cc1ccc(C(=O)O)cc1)c1ccc(OCc2c(-c3c(Cl)cccc3Cl)noc2C2CC2)nc1C(F)(F)F,,2510 nM (active),
Cn1nccc1Nc1nccc(-c2ccn([C@H](CO)c3ccc(Cl)c(F)c3)c(=O)c2)n1,11.8%,,
C[N+]1(C)[C@@H]2CC[C@H]1CC(OC(=O)C(O)c1ccccc1)C2 (stereo not given in full),12%,,
CC1CCN(c2cc(NC(=O)c3ccccc3)ncn2)CC1,25.2%,,
CCOc1ccc(-c2nc(-c3cccc4c3CCC4NCCO)no2)cc1OCC (stereo not given),2.9%,,
CCC(=O)c1cc(-c2ccc(Cl)cc2)n(-c2ccc(S(N)(=O)=O)cc2)c1C,,,inactive
COc1cc2nc(-c3cc(F)ccc3O)nc(N[C@@H]3CNC[C@H]3C(C)(C)O)c2cc1OC,404%,,
O=C(/C=C/n1cnc(-c2cc(C(F)(F)F)cc(C(F)(F)F)c2)n1)NNc1cnccn1,14.6%,,
COc1cc(-c2cc(-c3cccc(O)c3)cnc2N)cc(OC)c1OC,27.9%,,
COc1c(N2CC3CCCNC3C2)c(F)cc2c(=O)c(C(=O)O)cn(C3CC3)c12 (stereo not given),,,inactive
COc1ccc(Cl)cc1[C@@]1(F)C(=O)Nc2cc(C(F)(F)F)ccc21,-15%,,
COc1ccc(-c2c(C)c(C(=O)NN3CCCCC3)nn2-c2ccc(Cl)cc2Cl)cc1,24.7%,,
C[C@H](NC(=O)C(C)(C)Oc1ccc(C(F)(F)F)cn1)[C@@H](Cc1ccc(Cl)cc1)c1cccc(C#N)c1,-0.456%,,
